Results as given in PubChem BioAssay (NCI).
This is part of a sample that, as a whole, favours compounds with a hit. Of some 83,000 tested, about 20% had one in any assay.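 Step 1: grow cells in 96-well plates. Step 2: add test compound at a single concentration. Step 3: incubate 48 h. Step 4: record percent growth.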 Values without a mark were called inactive. Calls of active or inactive are those of the source. Rule for the calls: active = growth percent below 10; inactive = the rest.

What was measured:
Test in all cases: NCI-60 one-dose screen, 48 h (100 = growth as untreated, 0 = no growth, -100 = all killed)
Conditions in all cases: 10 µM unless noted
NCI-H23 lung = system: NCI-H23 lung
NCI-H226 lung = system: NCI-H226 lung
NCI-H322M lung = system: NCI-H322M lung
HOP-62 NSCLC = system: HOP-62 NSCLC
NCI-H460 lung = system: NCI-H460 lung
HOP-92 NSCLC = system: HOP-92 NSCLC
NCI-H522 lung = system: NCI-H522 lung
A549/ATCC NSCLC = system: A549/ATCC NSCLC
786-0 renal = system: 786-0 renal
COLO 205 colon = system: COLO 205 colon
DU-145 prostate = system: DU-145 prostate
K-562 leukemia = system: K-562 leukemia
MALME-3M melanoma = system: MALME-3M melanoma
MDA-MB-231 breast = system: MDA-MB-231 breast
RXF 393 renal = system: RXF 393 renal
SF-268 CNS = system: SF-268 CNS
SF-295 CNS = system: SF-295 CNS
UACC-257 melanoma = system: UACC-257 melanoma
M14 melanoma = system: M14 melanoma

C=C1CCC2C3(C)COC(c4ccc(SC)cc4)OC3CCC2(C)C1C/C=C1/C(=O)OCC1O (stereo unspecified)
growth (NCI-H23 lung): 44.9%
growth (NCI-H226 lung): 48.7%
growth (NCI-H322M lung): 102%
growth (HOP-62 NSCLC): 107%
growth (NCI-H460 lung): 81.8%
growth (HOP-92 NSCLC): 81.7%
growth (NCI-H522 lung): 73.3%
growth (A549/ATCC NSCLC): 83.6%
growth (786-0 renal): 78.4%
growth (COLO 205 colon): 72.3%
growth (DU-145 prostate): 88.1%
growth (K-562 leukemia): 20.1%
growth (MALME-3M melanoma): 100%
growth (MDA-MB-231 breast): 87.9%
growth (RXF 393 renal): 42.6%
growth (SF-268 CNS): 88.7%
growth (SF-295 CNS): 81.9%
growth (UACC-257 melanoma): 91.5%
growth (M14 melanoma): 69.3%

CCn1cc2c(cc1=O)-c1nc3ccccc3c3ccnc(c13)C2=O
growth (NCI-H23 lung): 27.6%
growth (NCI-H226 lung): 63.1%
growth (NCI-H322M lung): 76.3%
growth (HOP-62 NSCLC): 11.9%
growth (NCI-H460 lung): 2.86% (active)
growth (HOP-92 NSCLC): 56.6%
growth (NCI-H522 lung): 39%
growth (A549/ATCC NSCLC): 29%
growth (786-0 renal): 69.1%
growth (COLO 205 colon): 60.8%
growth (DU-145 prostate): 36.6%
growth (K-562 leukemia): 50.6%
growth (MALME-3M melanoma): 90.1%
growth (MDA-MB-231 breast): 75.1%
growth (RXF 393 renal): 63.5%
growth (SF-268 CNS): 54.3%
growth (SF-295 CNS): 29.9%
growth (UACC-257 melanoma): 74.2%
growth (M14 melanoma): 28.9%

Cc1ccccc1CCO
growth (NCI-H23 lung): 100%
growth (NCI-H226 lung): 93.7%
growth (NCI-H322M lung): 90.8%
growth (HOP-62 NSCLC): 89.1%
growth (NCI-H460 lung): 105%
growth (HOP-92 NSCLC): 104%
growth (NCI-H522 lung): 76.2%
growth (A549/ATCC NSCLC): 85.4%
growth (786-0 renal): 100%
growth (COLO 205 colon): 92.7%
growth (DU-145 prostate): 111%
growth (K-562 leukemia): 114%
growth (MALME-3M melanoma): 92.5%
growth (MDA-MB-231 breast): 110%
growth (RXF 393 renal): 104%
growth (SF-268 CNS): 101%
growth (SF-295 CNS): 99.6%
growth (UACC-257 melanoma): 89.4%
growth (M14 melanoma): 98.3%

O=C(COCc1c(-c2ccccc2)no[n+]1[O-])Nc1ccc(C(=O)/C=C/c2ccc3c(c2)OCO3)cc1
growth (NCI-H23 lung): 101%
growth (NCI-H226 lung): 96.6%
growth (NCI-H322M lung): 113%
growth (HOP-62 NSCLC): 108%
growth (NCI-H460 lung): 112%
growth (HOP-92 NSCLC): 73.2%
growth (NCI-H522 lung): 140%
growth (A549/ATCC NSCLC): 85.4%
growth (786-0 renal): 113%
growth (COLO 205 colon): 120%
growth (DU-145 prostate): 116%
growth (K-562 leukemia): 92.4%
growth (MALME-3M melanoma): 123%
growth (MDA-MB-231 breast): 101%
growth (RXF 393 renal): 95.9%
growth (SF-268 CNS): 97.9%
growth (SF-295 CNS): 103%
growth (UACC-257 melanoma): 93.3%
growth (M14 melanoma): 109%

CCCCNC(=O)NS(=O)(=O)c1ccc(N2N=C(c3cc(C)ccc3C)CC2c2cc(OC)c(OC)c(OC)c2)cc1 (stereo unspecified)
growth (NCI-H23 lung): -26.1% (active)
growth (NCI-H226 lung): 75.2%
growth (NCI-H322M lung): 66.7%
growth (HOP-62 NSCLC): 53.8%
growth (NCI-H460 lung): 57.5%
growth (HOP-92 NSCLC): 62.4%
growth (NCI-H522 lung): 53.7%
growth (A549/ATCC NSCLC): 32.6%
growth (786-0 renal): 47.9%
growth (COLO 205 colon): 44.7%
growth (DU-145 prostate): 88.9%
growth (K-562 leukemia): 36.1%
growth (MALME-3M melanoma): 25.3%
growth (MDA-MB-231 breast): 79.4%
growth (RXF 393 renal): 44.7%
growth (SF-268 CNS): 66%
growth (SF-295 CNS): 8.51% (active)
growth (UACC-257 melanoma): 59.3%
growth (M14 melanoma): 8.53% (active)

COc1ccc(-c2csc(NC(=O)CN3CCN(c4cc5c(cc4F)c(=O)c(C(=O)O)cn5C4CC4)CC3)n2)cc1
growth (NCI-H23 lung): 9.73% (active)
growth (NCI-H226 lung): 16%
growth (NCI-H322M lung): 17.1%
growth (HOP-62 NSCLC): 15.4%
growth (NCI-H460 lung): 3.8% (active)
growth (HOP-92 NSCLC): -17.2% (active)
growth (NCI-H522 lung): -9.19% (active)
growth (A549/ATCC NSCLC): 9.1% (active)
growth (786-0 renal): 24.4%
growth (COLO 205 colon): 12.6%
growth (DU-145 prostate): 30.2%
growth (K-562 leukemia): 19%
growth (MALME-3M melanoma): 15.4%
growth (MDA-MB-231 breast): 11.9%
growth (RXF 393 renal): 18.7%
growth (SF-268 CNS): 29.2%
growth (SF-295 CNS): -4.67% (active)
growth (UACC-257 melanoma): -13.4% (active)
growth (M14 melanoma): 20.3%

C/C(=C(/c1ccc(O)cc1)c1ccc(OCCN(C)C)cc1)c1ccccc1
growth (NCI-H23 lung): 81.9%
growth (NCI-H226 lung): 89.4%
growth (NCI-H322M lung): 77%
growth (HOP-62 NSCLC): 79.8%
growth (NCI-H460 lung): 93.7%
growth (HOP-92 NSCLC): 54.9%
growth (NCI-H522 lung): 71.8%
growth (A549/ATCC NSCLC): 72.4%
growth (786-0 renal): 89.5%
growth (COLO 205 colon): 63.8%
growth (DU-145 prostate): 98.1%
growth (K-562 leukemia): 36.6%
growth (MALME-3M melanoma): 79.9%
growth (MDA-MB-231 breast): 85.2%
growth (RXF 393 renal): 69.3%
growth (SF-268 CNS): 83.3%
growth (SF-295 CNS): 98.1%
growth (UACC-257 melanoma): 78.1%
growth (M14 melanoma): 65.1%

CC/C=C\C[C@H](F)C/C=C1/C(=O)C=C[C@@H]1C/C=C\CCCC(=O)O
growth (NCI-H23 lung): 62.7%
growth (NCI-H226 lung): 104%
growth (NCI-H322M lung): 93.6%
growth (HOP-62 NSCLC): 111%
growth (NCI-H460 lung): 50.6%
growth (HOP-92 NSCLC): 109%
growth (NCI-H522 lung): 31%
growth (A549/ATCC NSCLC): 68.3%
growth (786-0 renal): 82.4%
growth (COLO 205 colon): 48.5%
growth (DU-145 prostate): 66.3%
growth (K-562 leukemia): 10.3%
growth (MALME-3M melanoma): 59.2%
growth (MDA-MB-231 breast): 73%
growth (RXF 393 renal): 75%
growth (SF-268 CNS): 82.3%
growth (SF-295 CNS): 96.2%
growth (UACC-257 melanoma): 49.7%
growth (M14 melanoma): 32.1%

CC/C=C\C[C@H](O)C/C=C1/C(=O)C=C[C@@H]1C/C=C\CCCC(=O)NC(C)C
growth (NCI-H23 lung): 13.4%
growth (NCI-H226 lung): -33.5% (active)
growth (NCI-H322M lung): 39.9%
growth (HOP-62 NSCLC): -16.8% (active)
growth (NCI-H460 lung): -4.43% (active)
growth (HOP-92 NSCLC): 65.3%
growth (NCI-H522 lung): -35.5% (active)
growth (A549/ATCC NSCLC): 2.59% (active)
growth (786-0 renal): 0.451% (active)
growth (COLO 205 colon): -41.3% (active)
growth (DU-145 prostate): 27.2%
growth (K-562 leukemia): 3.29% (active)
growth (MALME-3M melanoma): -4.08% (active)
growth (MDA-MB-231 breast): 19.9%
growth (RXF 393 renal): -64.8% (active)
growth (SF-268 CNS): 35.4%
growth (SF-295 CNS): 6.21% (active)
growth (UACC-257 melanoma): -4.26% (active)
growth (M14 melanoma): 7.13% (active)
